# “And” between values parts separate entries of the source, which are not always exact repeats. Equal values may be shown once. Records with an inconclusive call do not appear. A number with no mark means an inactive call. The source made the active and inactive calls. The call rests on the fitted dose curve; in most records, active means well fitted curve in the direction sought with a large enough effect; inconclusive means small, poorly fitted or top-dose-only effect, or another doubt; inactive means no such curve, though single readings can be large; an effect the other way counts as inactive or inconclusive.
# How the values were obtained:
# [1] = Viability qHTS for spleen associated tyrosine kinase inhibitor (SYKi) drug resistant MV4-11 cells (AID 1963824); further: nearly all actives have a fitted effect of over 35% in size
# Outline: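 CellTiter-Glo luminescence, read 10 min after reagent addition, reports viability after a 72 hr compound exposure. Cells are an MV4-11 line made resistant to SYK inhibition, seeded at 500 per well onto compound-containing plates.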
# [2] = Cellular viability qHTS for adrenocortical cancer (ACC) cell line SW-13 (AID 1963989); conditions: SW-13 ACC cells viability, CellTiter-Glo, 48 h; activity (max response): hits give low values; further: nearly all actives have a fitted effect of over 65% in size;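 on activity (max response): cells grown in serum-free medium with ITS supplement; on the % scale 0 is the no-effect control and ±100 the full control effect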
# Outline: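 Compound titrations (up to 46 uM final, in DMSO) were applied to SW-13 cells for 48 h at 37C/5% CO2. Reading used CellTiter-Glo after 20 min at room temperature; fitted curves yielded IC50 and efficacy.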
# [3] = Quantitative highthroughput screen to assess conditional lethalithy of P12 Ichikawa cells grown in RPMI1640 with dialyzed fetal bovine serum (RPMI+ds) (AID 1963880); conditions: Potency: P12-Ichikawa viability; further: nearly all actives have a fitted effect of over 35% in size
# Outline: (§1)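 Each medium arm—HPLM with 10% dialyzed FBS, or RPMI1640 with 5 mM glucose and 10% untreated or dialyzed FBS—was screened against an 11-point, 3-fold compound titration for 48 h at 37 °C, with CellTiter-Glo luminescence as endpoint.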
# [4] = Quantitative highthroughput screen to assess conditional lethalithy of SEM cells grown in Human Plasma-Like Medium with dialyzed fetal bovine serum (HPLM+ds) (AID 1963882); further: nearly all actives have a fitted effect of over 35% in size; on Viability: series mostly up to about 46 µM
# Outline: as §1
# [5] = Quantitative highthroughput screen to assess conditional lethalithy of SEM cells grown in RPMI1640 with unreated serum (RPMI+s) (AID 1963883); further: nearly all actives have a fitted effect of over 35% in size;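 on Viability: 100% = DMSO wells and 0% = empty wells without cells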
# Outline: as §1
# [6] = Quantitative highthroughput screen to assess conditional lethalithy of SEM cells grown in RPMI1640 with dialyzed fetal bovine serum (RPMI+ds) (AID 1963884); further: nearly all actives have a fitted effect of over 35% in size;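 on Viability: series mostly up to about 46 µM; 100% = DMSO control wells and 0% = empty wells without cells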
# Outline: as §1
# [7] = Cellular viability qHTS for adrenocortical cancer (ACC) cell line NCI-H295R (AID 1963990); further: nearly all actives have a fitted effect of over 60% in size
# Outline: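 Readout: CellTiter-Glo luminescence, 20 min RT. Exposure: 48 h, 37C/5% CO2. Cells: NCI-H295R, ITS-DMEM serum-free. Range: up to 46 uM. Analysis: 4PL fit, IC50 plus efficacy.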
# [8] = Quantitative highthroughput screen to assess conditional lethalithy of P12 Ichikawa cells grown in RPMI1640 with untreated serum (RPMI+s) (AID 1963881); conditions: Potency: viability; further: nearly all actives have a fitted effect of over 35% in size
# Outline: as §1
# Potency means the concentration at half of the fitted maximal effect.
structure (smiles),measurement,setting,value
O=C(Nc1nccs1)C(c1cc(F)ccc1O)N1Cc2ccccc2C1=O (configuration not stated),Potency,[1],16.6 µM (active)
same,activity (max response),[2],-2.19%
COc1cc2c(cc1OC)[C@@H]1CC(=O)[C@@H](CC(C)C)CN1CC2,Potency,[1],inactive
same,activity (max response),[2],-4.64%
CC(=O)OCC(=O)[C@@]1(O)CCC2C3CCC4=CC(=O)CC[C@]4(C)C3[C@@H](O)C[C@@]21C (some centres not stated),Potency,[1],inactive
same,activity (max response),[2],-1.87%
CC(C)(C)C[C@H]1N[C@@H](C(=O)NC2CCC(O)CC2)[C@H](c2cccc(Cl)c2F)[C@@]12C(=O)Nc1cc(Cl)ccc12 (some centres not stated),Potency,[1],6.61 µM (active)
same,Potency,[2],25.1 µM (active)
COc1ccc(N(C)c2nc(C)nc3ccccc23)cc1,Potency,[1],0.0042 µM (active)
same,Potency,[2],0.0112 µM (active)
Cc1c(C(=O)NN2CCCCC2)nn(-c2ccc(Cl)cc2Cl)c1-c1ccc(Cl)cc1,Potency,[1],23.7 µM (active)
same,Potency,[3],3.32 µM (active)
same,Potency,[4],inactive
same,Potency,[5],inactive
same,Potency,[6],inactive
same,Potency,[2],28.2 µM (active)
same,Potency,[7],20.6 µM (active) and 28.2 µM (active)
N#CNC(=NCCCCCCOc1ccc(Cl)cc1)Nc1ccncc1,Potency,[1],0.0042 µM (active)
same,Potency,[3],0.0019 µM (active)
same,Potency,[8],0.0026 µM (active)
same,Potency,[5],inactive
same,Potency,[7],0.0158 µM (active)
CS(=O)(=O)N(Cc1ccco1)CC(O)Cn1c2ccccc2c2ccccc21 (configuration not stated),Potency,[1],16.4 µM (active) and 16.6 µM (active)
same,Potency,[4],18.7 µM (active)
same,Potency,[5],14.8 µM (active)
same,Potency,[6],5.9 µM (active)
same,Potency,[7],inactive
CCCC[C@@H](C=O)NC(=O)[C@H](CC(C)C)NC(=O)OCc1ccccc1,Potency,[1],18.6 µM (active)
same,activity (max response),[2],-4.14%
Cc1cc(Nc2cc(NC(=O)c3c(Cl)cccc3Cl)ccn2)nc(N)n1,Potency,[1],0.164 µM (active)
same,Potency,[3],1.18 µM (active)
same,Potency,[6],1.05 µM (active)
same,Potency,[7],7.08 µM (active)
C[C@@H](Nc1cc(F)cc(F)c1)c1cc(C(=O)N(C)C)cc2c(=O)cc(N3CCOCC3)oc12,Potency,[1],2.31 µM (active) and 6.61 µM (active)
same,activity (max response),[2],-10.8%
CC[C@H](C)C(=O)O[C@H]1CCC=C2C=C[C@H](C)[C@H](CC[C@@H]3C[C@@H](O)CC(=O)O3)[C@H]21,Potency,[1],4.68 µM (active)
same,activity (max response),[2],-23.7%
CN1CCCC(n2nc(Cc3ccc(Cl)cc3)c3ccccc3c2=O)CC1 (configuration not stated),Potency,[1],26.6 µM (active)
same,Potency,[5],inactive
same,Potency,[6],inactive
same,Potency,[7],18.4 µM (active)
CC/C(=C(\c1ccccc1)c1ccc(OCCN(C)C)cc1)c1ccccc1,Potency,[1],10.8 µM (active) and 18.8 µM (active)
same,Potency,[2],6.31 µM (active)
same,Potency,[7],11.2 µM (active) and 16.4 µM (active)
CC[C@H](NC(=O)[C@H](CS(=O)(=O)CC1CC1)N[C@@H](c1ccc(F)cc1)C(F)(F)F)C(=O)C(=O)NC1CC1,Potency,[1],inactive
same,activity (max response),[2],-11.3%
same,Potency,[7],inactive
NC(=O)c1cc(F)cc2c1C(=O)N(C1CCN(C3CCC(F)(F)CC3)CC1)C2,Potency,[1],inactive
same,activity (max response),[2],-0.81%
CN1CCN(CCCNc2ncc(Cl)c(-c3cc4c(C(=O)NC5CC5)cccc4s3)n2)CC1,Potency,[1],18.6 µM (active)
same,activity (max response),[2],0.565%
COCCOc1ccc(N2CCN(CCn3ncc4c3nc(N)n3nc(-c5ccco5)nc43)CC2)cc1,Potency,[1],0.103 µM (active)
same,activity (max response),[2],-19.9%
same,Potency,[7],inactive
COC(=O)C1=C(C)NC(c2ncc(F)cc2F)=N[C@H]1c1ccc(F)cc1Cl,Potency,[1],9.34 µM (active)
same,activity (max response),[2],-9.49%
c1cc(Nc2cc(C3CC3)[nH]n2)nc(Nc2ccc3nc[nH]c3c2)n1,Potency,[1],0.0184 µM (active)
same,Potency,[2],0.224 µM (active)
same,Potency,[7],8.91 µM (active)
CCc1cc2cc(OC)c(OC)cc2c(Cc2ccccc2)n1,Potency,[1],10.6 µM (active)
same,activity (max response),[2],-5.12%
same,Potency,[7],inactive
C[C@]1(Cn2ccnn2)[C@H](C(=O)O)N2C(=O)C[C@H]2S1(=O)=O,Potency,[1],inactive
same,activity (max response),[2],2.68%
CN[C@@H]1[C@@H](O)[C@@H](O[C@@H]2[C@@H](O)[C@H](O[C@H]3O[C@H](CN)[C@@H](O)[C@H](O)[C@H]3O)[C@@H](N)C[C@H]2NC(=O)C(O)CN)OC[C@]1(C)O (some centres not stated),Potency,[1],inactive
same,activity (max response),[2],-3.06%
Nc1ccc(O)c(C(=O)O)c1,Potency,[1],inactive
same,activity (max response),[2],6.74%
same,Potency,[7],inactive
CN(C)[C@@H]1C(=O)C(C(N)=O)=C(O)[C@@]2(O)C(=O)C3=C(O)c4c(O)ccc(Cl)c4[C@@H](O)[C@H]3C[C@@H]12,Potency,[1],8.41 µM (active)
same,activity (max response),[2],-3.2%
same,Potency,[7],inactive
COc1ccc(S(=O)(=O)N2c3ccc(Cl)cc3[C@@](O)(c3ccccc3Cl)[C@H]2C(=O)N2CCC[C@@H]2C(N)=O)cc1OC,Potency,[1],16.8 µM (active)
same,activity (max response),[2],-24.3%
O=S(=O)(Nc1ccc(-c2cccnc2)c2cccnc12)c1cccc(C(F)(F)F)c1,Potency,[1],5.25 µM (active)
same,Potency,[2],4.47 µM (active)
COc1cc(N2CCC(N3CCN(C)CC3)CC2)ccc1Nc1ncc(Cl)c(Nc2ccccc2S(=O)(=O)C(C)C)n1,Potency,[1],116 nM (active) and 209 nM (active)
same,Potency,[2],5.01 µM (active)
same,Potency,[7],1.12 µM (active)
O=C(CS(=O)Cc1ccco1)NC/C=C\COc1cc(CN2CCCCC2)ccn1 (configuration not stated),Potency,[1],inactive
same,activity (max response),[2],2.9%
same,Potency,[7],inactive
CCOc1ccc2ccccc2c1C(=O)N[C@@H]1C(=O)N2[C@@H]1SC(C)(C)[C@@H]2C(=O)O,Potency,[1],inactive
same,activity (max response),[2],2.64%
same,Potency,[7],inactive
CC(=O)[C@H]1CC[C@H]2[C@@H]3C[C@H](C)C4=CC(=O)CC[C@]4(C)[C@H]3[C@@H](O)C[C@]12C,Potency,[1],23.7 µM (active)
same,activity (max response),[2],8.53%
same,Potency,[7],inactive
CNC(=O)Cn1cc(-c2ccc3c(c2)C(F)CC32NC(=O)N(CC(=O)N(Cc3ccc(F)cc3)[C@@H](C)C(F)(F)F)C2=O)cn1 (some centres not stated),Potency,[1],0.132 µM (active)
same,activity (max response),[2],8.67%
same,Potency,[7],inactive
C[n+]1c2cc(N)ccc2cc2ccc(N)cc21 (tested in a mixture with another compound),Potency,[1],1.88 µM (active)
same,Potency,[2],2.31 µM (active)
CC(C)(C)NC(=O)c1cncn1C1CCN(c2ccc(-c3nnc(C(F)(F)F)o3)cn2)CC1,Potency,[1],2.95 µM (active)
same,activity (max response),[2],-14%
same,Potency,[7],2.82 µM (active)
CC(=O)OCC1=C(C(=O)O)N2C(=O)[C@@H](NC(=O)CSc3ccncc3)[C@H]2SC1,Potency,[1],inactive
same,activity (max response),[2],10.5%
NS(=O)(=O)c1ccc(Cc2c(-c3cccc(-c4ccccc4)c3)nn(-c3nc(C(=O)O)cs3)c2CC2CC2)cc1,Potency,[1],10.5 µM (active)
same,Potency,[2],31.6 µM (active)
same,Potency,[7],28.2 µM (active)
O=C1c2ccccc2CCc2ccccc21,Potency,[1],inactive
same,activity (max response),[2],4.16%
same,Potency,[7],inactive
CC1CCC(n2c3cnccc3c3cnc(Nc4ccc5c(n4)CCN(C(=O)CO)C5)nc32)CC1 (configuration not stated),Potency,[1],164 nM (active) and 170 nM (active)
same,activity (max response),[2],-7.81%
C=CC(=O)Nc1cc(Nc2nccc(-c3cn(C)c4ccccc34)n2)c(OC)cc1N(C)CCN(C)C,Potency,[1],0.934 µM (active)
same,Potency,[2],2 µM (active)
same,Potency,[7],3.98 µM (active)
Oc1ccc(Cl)cc1Sc1cc(Cl)ccc1O,Potency,[1],15 µM (active)
same,Potency,[2],3.26 µM (active)
same,Potency,[7],4.11 µM (active)
Nc1nc(N)c2nc(-c3cccc(Cl)c3)c(N)nc2n1,Potency,[1],1.48 µM (active)
same,Potency,[2],1.26 µM (active)
same,Potency,[7],1.12 µM (active)
CC(O)C(=O)O (configuration not stated),Potency,[1],inactive
same,activity (max response),[2],6.49%
CO[C@H]1/C=C/O[C@@]2(C)Oc3c(C)c(O)c4c(O)c(c5c(nc6cc(C)ccn65)c4c3C2=O)NC(=O)/C(C)=C\C=C\[C@H](C)[C@H](O)[C@@H](C)[C@@H](O)[C@@H](C)[C@H](OC(C)=O)[C@@H]1C,Potency,[1],14.8 µM (active)
same,Potency,[2],25.1 µM (active)
CCN(CC)CCOC(=O)C(Cc1cccc2ccccc12)CC1CCCO1 (configuration not stated),Potency,[1],inactive
same,activity (max response),[2],-10.7%
CC(CSC(=O)c1ccccc1)C(=O)N1C[C@@H](Sc2ccccc2)C[C@H]1C(=O)O (some centres not stated),Potency,[1],inactive
same,activity (max response),[2],-2.01%
same,Potency,[7],inactive
CCc1nnc(NS(=O)(=O)c2ccc(N)cc2)s1,Potency,[1],inactive
same,activity (max response),[2],4.19%
same,Potency,[7],inactive
Cc1[nH]cnc1-c1ccc(Cl)cc1,Potency,[1],inactive
same,activity (max response),[2],8.54%
same,Potency,[7],inactive
CN[C@@H](C)C(=O)N[C@@H]1C(=O)N(Cc2c(C)ccc3ccccc23)c2ccc(C#N)cc2N(C(C)=O)[C@H]1C,Potency,[1],13.2 µM (active)
same,activity (max response),[2],3.96%
Cc1ccc(NC(=O)c2ccc3c(c2)OCCO3)cc1NC(=O)c1ccc2nc(OCCN3CCCC3)ccc2c1,Potency,[1],0.0229 µM (active)
same,Potency,[2],0.802 µM (active)
CS(=O)(=O)N1CCN(Cc2cc3nc(-c4cccc5[nH]ncc45)nc(N4CCOCC4)c3s2)CC1,Potency,[1],461 nM (active) and 2.09 µM (active)
same,Potency,[2],17.8 µM (active)
same,Potency,[7],2.24 µM (active)
CC1=C(/C=C/C(C)=C/C=C/C(C)=C\C(=O)O)C(C)(C)CCC1,Potency,[1],6.61 µM (active)
same,activity (max response),[2],-0.514%
same,Potency,[7],inactive
C#C[C@]1(O)CC[C@H]2[C@@H]3CCc4cc(OC)ccc4[C@H]3CC[C@@]21C,Potency,[1],13.3 µM (active)
same,activity (max response),[2],5.57% and 4.24%
same,Potency,[7],inactive
C#CC[C@H](c1nc2cc(Cl)ccc2c(=O)n1Nc1ccccc1)N(CCCN)C(=O)c1cccc(Cl)c1F,Potency,[1],0.206 µM (active)
same,Potency,[2],0.251 µM (active)
same,Potency,[7],3.55 µM (active)
C[C@]12CCC(=O)C=C1[C@@H]1C[C@@H]1[C@H]1[C@@H]3[C@@H]4C[C@@H]4[C@@]4(CCC(=O)O4)[C@@]3(C)CC[C@@H]12,Potency,[1],21.1 µM (active) and 18.6 µM (active)
same,activity (max response),[2],-8.86% and -13.4%
same,Potency,[7],inactive
Cc1cc(O)c(-c2ccc([C@@H](C)CN(C)C)cc2)c2c1[nH]c(=O)c1sccc12,Potency,[1],0.0092 µM (active)
same,Potency,[2],0.0891 µM (active)
same,Potency,[7],0.251 µM (active)
